Biological target: Torsin-1A (Homo sapiens) (UniProt O14656)
Experiment: small-molecule binders of mutant TOR1A in lysate, primary screen, cell lysate, small-molecule microarray, COS7 lysate, 635/667 nm fluorescence (AID 1150);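 further: score pools 667 nm emission and signal to noise measuring lysate protein binding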
Conditions: COS7 hTOR1A mutant lysate, 635 nm fluorescence, higher = more signal

Chain of Torsin-1A (Homo sapiens) (O14656 whole entry, looked up): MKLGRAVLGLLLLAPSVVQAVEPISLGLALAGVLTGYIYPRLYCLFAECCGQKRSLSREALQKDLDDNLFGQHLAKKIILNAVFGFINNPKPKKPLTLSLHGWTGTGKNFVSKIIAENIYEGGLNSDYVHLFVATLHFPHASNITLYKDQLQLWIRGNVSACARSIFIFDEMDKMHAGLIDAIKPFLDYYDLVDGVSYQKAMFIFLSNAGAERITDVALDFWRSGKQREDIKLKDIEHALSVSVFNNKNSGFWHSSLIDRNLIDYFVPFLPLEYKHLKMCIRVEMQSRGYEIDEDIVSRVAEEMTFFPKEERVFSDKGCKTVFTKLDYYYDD

SMILES	composite z-score
CC(C)C(=C=CC[C@@H](O)c1ccc(OCCO)cc1)CCO	0.167
CC#CCO[Si](C#CCCCCCC)(C(C)C)C(C)C	-1.03
CN(C)CCCC[C@@H]1NC(=O)[C@H]2C[C@@H](C(=O)NCc3ccc(F)cc3)[C@@H](c3ccc(O)cc3)N2C1=O	0.587
CC(C)N1CC=CC23O[C@@H]4C=CCCOC(=O)C4[C@H]2C(=O)N(CCCCCO)[C@@H]3C1=O (stereo not given in full)	-1.12
COCCOC(=O)N1C(=O)[C@@]2(c3ccccc31)[C@H](C(=O)N1CCCCCCC1)[C@H]1C(=O)O[C@H](c3ccccc3)[C@H](c3ccccc3)N1[C@@H]2c1ccc(O)cc1	2.57
C#CCN([C@H](/C=C/C1CC1)[C@@H](O)Cc1ccccc1)[C@@H](Cc1ccccc1)C(=O)OC	-0.409
COC(=O)[C@@]1(Cc2ccc(F)cc2)[C@H]2c3cc(C(=O)N(C)C)n(CCn4cc([N+](=O)[O-])nc4C)c3C[C@H]2CN1C(=O)c1ccccc1	0.373
CCOC(=O)C[C@H]1[C@H](OC(=O)Cc2ccc3c(c2)OCO3)[C@@H](NC(=O)c2ccccc2)c2cc(OCCCO)ccc2N1C(=O)Cc1ccc(OC)cc1	0.749
C[N+](C)(C)CCCC[C@@H]1NC(=O)[C@H]2C[C@@H](C(=O)NCCCCCNC(=O)CS)[C@@H](c3ccc(O)cc3)N2C1=O	0.891
CN1C(=O)[C@]2(CCS(=O)(=O)c3ccccc3)N=C(c3ccc(OCCCO)cc3)O[C@@H]2c2ccccc21	1.16
O=C1O[C@@H](c2ccccc2)[C@@H](c2ccccc2)N2[C@@H](c3ccc(OCCO)cc3)[C@]3(C(=O)Nc4ccc(C#CCCO)cc43)[C@@H](C(=O)Nc3nc4ccccc4s3)[C@H]12	0.79
COCCn1c(C(=O)N2CCCC2)cc2c1C[C@H]1CN(C(=O)c3ccccc3)[C@@](Cc3ccccc3)(C(=O)OC)[C@@H]21	1.18
CC(C)(C)N1CC=CC23O[C@@H]4/C=C\CCCOC(=O)C4[C@H]2C(=O)N(CCCCCCO)[C@@H]3C1=O (stereo not given in full)	0.488
CCCC[C@@H](O)C1=C(COC)Cn2c(=O)n(-c3ccccc3)c(=O)n2[C@H]1CO	-0.577
COC(=O)[C@@H]1N=C(c2ccc(OCCCO)cc2)O[C@@H]1c1ccccc1CN=[N+]=[N-]	-0.938
CN1C=C(C(=O)OCCS(C)(=O)=O)C(C(=O)OCCS(C)(=O)=O)=CC(CCCO)=CC1c1ccc(CN2CCCC2)cc1 (stereo not given)	1.19
COCCOC(=O)N1C(=O)[C@@]2(c3ccccc31)[C@H](C(N)=O)[C@H]1C(=O)O[C@H](c3ccccc3)[C@H](c3ccccc3)N1[C@@H]2c1ccc(OCCO)cc1	1.14
CC(C)CNC(=O)[C@@H]1c2ccccc2C(=O)N(C(C)C)[C@H]1c1ccc(CO)cc1	0.0411

SMILES	composite z-score
CC(C)c1ccc(NN2C(C(O)C(C)C)C=CC3C(=O)N(c4ccccc4)C(=O)C32)cc1 (stereo not given)	0.431
COCCOC(=O)N1C(=O)[C@@]2(c3cc(C#CCC(C(=O)OC)C(=O)OC)ccc31)[C@H](C(=O)N1CCCCCCC1)[C@H]1C(=O)O[C@H](c3ccccc3)[C@H](c3ccccc3)N1[C@@H]2c1ccccc1OCCO	1.23
O=C(NCCO)C1=C[C@H](Oc2ccccc2I)[C@@H](O)[C@H](NCc2ccc(F)cc2)C1	1
COC(=O)Cn1c(C(=O)N(C)C)cc2c1C[C@H]1CN(C(=O)c3ccccc3)[C@@](Cc3ccc(OC)cc3)(C(=O)OC)[C@@H]21	0.0985
[N-]=[N+]=NCc1ccccc1C[C@]1(C(=O)NCc2ccccc2)N=C(c2ccc(OCCCO)cc2)O[C@H]1c1ccccc1CN=[N+]=[N-]	0.623
CC(=O)NCCCC[C@@H]1NC(=O)[C@H]2C[C@@H](C(=O)NCCCCCC[N+](C)(C)C)[C@@H](c3ccc(O)cc3)N2C1=O	1.75
[N-]=[N+]=NCc1ccccc1C[C@]1(C(=O)N2CCCCC2)N=C(c2ccc(OCCCO)cc2)O[C@H]1c1ccccc1	0.139
COc1ccc(CCNC(=O)[C@@]2(Sc3ccc(C)cc3)CC(=O)N(C(C)C)[C@@H]2c2ccc(CO)cc2)cc1	0.122
COC(=O)C(CC#Cc1ccc2c(c1)[C@]1(C(=O)N2)[C@H](c2ccc(O)cc2)N2[C@H](c3ccccc3)[C@H](c3ccccc3)OC(=O)[C@H]2[C@@H]1C(=O)N1CCc2cc(OC)c(OC)cc2C1)C(=O)OC	0.48
COc1ccccc1CN1C(=O)c2ccccc2[C@](Cc2ccccc2I)(C(=O)NCCCN(C)C)[C@@H]1c1ccc(CO)cc1	0.409
CN1C(=O)C2C(C1=O)C1C=C(c3ccc(CO)cc3)C2C(c2cccs2)N1C (stereo not given)	0.221
NCCCC[C@@H]1NC(=O)[C@H]2C[C@@H](C(=O)NCc3ccc(F)cc3)[C@@H](c3cccc(OCCO)c3)N2C1=O	1.48
CC(C)(C)OC(=O)CC[C@]1(C(=O)N2CCOCC2)N=C(c2ccc(OCCCO)cc2)O[C@H]1c1ccccc1CN=[N+]=[N-]	1.58
CC(C)[C@@H](C(=O)O)n1cc(-c2ccccc2)nn1	1.16
NCCCC[C@@H]1NC(=O)[C@H]2C[C@@H](C(=O)NCc3ccc(F)cc3)[C@@H](c3ccc(O)cc3)N2C1=O	2.58
O=C1OCCC=C[C@H]2OC34C=CCN(c5ccc(Cl)cc5)C(=O)[C@H]3N(CCO)C(=O)[C@@H]4C12 (stereo not given in full)	-0.0899
O=C1O[C@@H](c2ccccc2)[C@@H](c2ccccc2)N2[C@@H](c3ccc(O)cc3)[C@]3(C(=O)Nc4ccc(C#CC5=CCCCC5)cc43)[C@@H](C(=O)N3CCCCCCC3)[C@H]12	0.772
